Compounds with a hit are over-represented: about 3% of the library has one in this group of screens.
ClpP mod = qHTS Assay for Activators of ClpP; purified B. subtilis ClpP, FRET peptide cleavage, 20 min; Potency, µM (top dose mostly 57.5 µM), for the others: at the top dose activity change, negative = active; 340,000 tested, 1.9% active; active = well fitted falling curve with a large enough effect; inconclusive = small, poorly fitted or top-dose-only effect; inactive = no such curve, though single readings can be large or run the other way; note: potency is the fitted concentration of half-maximal effect; the source files actives as falling curves though it sought activators and does not explain the sign; nearly all actives have a fitted effect of over 65% in size
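ClpP 10 microg/mL final, pH 8 Tris/KCl buffer with BSA, glycerol, Tween-20; compound pinned in; FRET-FV substrate; RT 20 min; Ex320/Em430; ΔFRET vs ADEP 5.8 microM, DMSO, no enzyme.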
KCNH2 WT inh = KCNH2 (human, wildtype) channel inhibition | Q12809 | U2OS, BacMam KCNH2, thallium flux FluxOr; stronger effect = lower value | 340,000 tested, 0.37% active | activity change, % at 1.84 µM | AID 720551;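 active = maximum activity change below -70%; inconclusive = maximum activity change between -70% and -50%; inactive = maximum activity change above -50%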; note: % is set by controls: 0 for no effect and ±100 for the full control effect
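U2OS cells were transduced with wild-type KCNH2 virus (2.03 x 10^8 / mL) for 4 h at room temperature, then cultured overnight at 37 C. Thallium flux was read with FluxOr dye. Rate constants were normalized to DMSO controls.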
BCR signal inh = chronic active BCR signaling inhibition; Potency, µM (doses to about 46.1 µM), without a hit: top-dose activity change, negative = inhibition, most hits filed as inhibitors; ABC-DLBCL IkBa-CBG/CBR reporter, luminescence ratio, 4 h; 340,000 tested, 0.05% active; active = well fitted inhibition curve with a large enough effect in the signal ratio, with a control signal flat, not every such curve was filed as active; inconclusive = small, poorly fitted or top-dose-only effect, or effect the other way, or a change in a side signal; the % refers to the signal ratio;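 note: potency is the fitted concentration of half-maximal effect; plate controls were basal doxycycline-induced cells for no effect and cells given 10 µM MG132 for full effect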
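Concentration-response series (up to 46 uM) were applied to TMD8 dual-reporter cells for 4 h at 37C with doxycycline. Green/red ratio, after filter-overlap correction, defined %Activity; red signal alone was normalised to basal cells and zero luminescence.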
KCNH2 3.1 inh = inhibitors of human KCNH2 3.1 potassium channel isoform | AID 720553 | activity change, % (tested at about 1.8 µM) | U2OS KCNH2 3.1, thallium flux FluxOr; stronger effect = lower value | 340,000 tested, 0.95% active;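 active = maximum activity change below -70%; inconclusive = maximum activity change from -70% to -50%; inactive = maximum activity change above -50%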;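 note: thallium influx rate constant from kinetic fluorescence after stimulation buffer; % is set by controls: 0 for no effect and ±100 for the full control effect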
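Virally transduced U2OS (3.1 isoform, 4 h infection in dark at RT) → overnight 37 C → FluxOr + Red40 in HBSS/HEPES, 45 min → stimulation buffer, 2 min kinetic read → rate constant vs DMSO controls.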
ALOX12 inh = ALOX12 (human) lipoxygenase inhibition. AID 1671190. Potency, µM (doses to about 108 µM), inactives show at the highest dose activity change, negative = inhibition, hits mostly inhibitors. purified 12hLO, xylenol orange hydroperoxide absorbance. P18054. 580,000 tested, 1.1% active; active = well fitted inhibition curve with a large enough effect; inconclusive = small, poorly fitted or top-dose-only effect, or another doubt; inactive = no such curve, though single readings can be large or run the other way; note: potency is the fitted concentration of half-maximal effect; % is set by controls: 0 for no effect and ±100 for the full control effect
Target sequence (P18054 whole entry, looked up): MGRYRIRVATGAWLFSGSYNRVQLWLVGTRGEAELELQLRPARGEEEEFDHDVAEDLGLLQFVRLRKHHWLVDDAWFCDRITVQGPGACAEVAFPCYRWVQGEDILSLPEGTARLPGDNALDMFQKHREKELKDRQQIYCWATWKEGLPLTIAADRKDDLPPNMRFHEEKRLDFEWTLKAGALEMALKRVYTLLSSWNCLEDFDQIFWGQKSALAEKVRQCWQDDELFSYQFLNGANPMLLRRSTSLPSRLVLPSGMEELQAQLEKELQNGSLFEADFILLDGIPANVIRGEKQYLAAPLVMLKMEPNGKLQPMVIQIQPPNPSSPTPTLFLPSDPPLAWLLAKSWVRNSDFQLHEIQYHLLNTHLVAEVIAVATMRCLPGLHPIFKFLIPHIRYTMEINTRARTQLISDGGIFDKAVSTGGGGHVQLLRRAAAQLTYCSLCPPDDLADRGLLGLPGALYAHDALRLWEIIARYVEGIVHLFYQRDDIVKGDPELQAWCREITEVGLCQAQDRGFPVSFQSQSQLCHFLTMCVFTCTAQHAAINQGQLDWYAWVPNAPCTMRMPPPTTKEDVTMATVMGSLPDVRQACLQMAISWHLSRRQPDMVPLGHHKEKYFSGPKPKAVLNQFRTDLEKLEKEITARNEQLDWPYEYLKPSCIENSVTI
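Hydroperoxide product was detected by ferrous iron/xylenol orange as the 573 to 405 nm absorbance ratio. Arachidonic acid at 40 uM (final) was turned over for 30 min at room temperature by 150 nM human 12hLO, pH 7.0 Hepes buffer, after 15 min compound preincubation.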
LDHA block = inhibitors of human lactate dehydrogenase A. P00338. purified LDHA, NADH/diaphorase-resazurin fluorescence; stronger effect = lower value. activity change, % (values are at about 110 or 230 µM). 480,000 tested, 0.15% active. AID 1347041; in the data active = activity change below about -30%; inconclusive = mostly about -25% to -30%;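 note: plate controls were DMSO wells for no effect and wells without enzyme for full effect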
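Remaining NADH was detected by diaphorase (0.133 mg/mL) converting 37 µM resazurin to fluorescent resorufin, read at 0 and 20 minutes. The preceding 5-minute room-temperature reaction used 2 nM LDHA, 0.2 mM sodium pyruvate and 0.06 mM NADH at pH 7.4.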
Active calls of the source: *; i = inactive; ? = inconclusive; . = no result given; + = active, no number; ! = a repeat was not active; [ ] = dose if it differs, or a comment.

SMILES	ClpP mod	KCNH2 WT inh	BCR signal inh	KCNH2 3.1 inh	ALOX12 inh	LDHA block
O=C(CN1CCN(Cc2ccccc2)CC1)N/N=C/c1ccccc1F	.	-9	-7%	-1	0%	0
Cc1nn(-c2ccccc2)c(C)c1/C=N/NC(=O)c1cccs1	25µM*	-7	-12%	-3	9%	-15
CCn1c(N2CCN(Cc3ccc([N+](=O)[O-])cc3)CC2)nc2ccccc21	0%	-87*	-4%	-94*	?	-16
CN(C)/C=C/C(=O)c1cnc(-c2cccc(Cl)c2)s1	3%	1	?	-1	32µM*	-1
CCn1c2ccccc2c2cc(/C=N/NC(=O)c3ccccc3C)ccc21	13µM*	-2	?	3	-7%	-7
COc1ccc(-c2nc(S(=O)(=O)c3ccccc3)c(N3CCCC3)o2)cc1	-2%	-10	.	-1	4.5µM*	-4
O=C1NCCOCCCN(S(=O)(=O)c2cccc(F)c2)[C@H]2CCC[C@@H]12	.	.	.	.	12%	.
O=C(O)C(c1c[nH]c2ccccc12)N1CCN(C/C=C/c2ccccc2)CC1 (stereo not given)	.	.	.	.	4%	2
O=C(COC(=O)COc1ccc2c(c1)CCC2)NC1CCS(=O)(=O)C1 (stereo not given)	.	.	.	.	7%	0
COC(=O)c1c(-c2ccc(C)cc2)csc1NC(=O)C1CC=CCC1C(=O)O (stereo not given)	16µM*	8	?	-8	1%	-6
NC(=O)c1c(C(F)(F)F)cc(-c2ccccc2)nc1NCCO	22µM*	2	1%	-8	0%	-3
Cc1ccc(/C(O)=C2\C(=O)C(=O)N(CC(C)O)C2c2cccc(F)c2)cc1 (stereo not given)	1%	-5	4%	-4	18µM*	-6
N#Cc1nc(-c2ccccc2)[nH]c1C#N	.	.	.	.	66%	-4
CCc1cccc2c(C(=O)COC(=O)c3nccnc3N)c[nH]c12	28µM*	-2	-16%	0	1%	-5
O=C(NNS(=O)(=O)c1ccc(F)cc1)c1sccc1-n1cccc1	.	4	8%	20	-15%	5
CCOC(=O)c1c(-c2ccc(F)cc2)cn2ccccc12	10µM*	-14	10%	-1	13%	-1
O=C(O)C(=O)/C(=C/c1ccsc1)c1ccc2ccccc2n1	.	.	.	.	8.9µM*	8
Cc1ccccc1NC(=O)c1oc2c(c1C)-c1nn(Cc3cccc(Cl)c3)cc1CC2	-13%	.	.	.	0%	16
Cc1cc(C)cc(NC(=S)N(CCN(C)C)C(C)c2cccnc2)c1 (stereo not given)	.	-2	9%	9	0%	-3
CCN1CCN(c2nc3ccccc3nc2C(C#N)S(=O)(=O)c2ccc(Cl)cc2)CC1 (stereo not given)	.	.	.	.	45µM*	-2
CCOCCCNC(=O)CCc1cc2cc(C)ccc2[nH]c1=O	.	.	.	.	32%	.
CC[C@]12c3[nH]c4ccc(Cl)cc4c3CCN1C(=O)[C@@H](CC(=O)NCC13CC4CC(CC(C4)C1)C3)C[C@@H]2C(=O)N1CCN(C(=O)C2CC2)CC1	-1%	-13	?	-10	40µM*	-3
Cc1ccc(-n2nnc3c(N4CCN(C(=O)Cc5cccs5)CC4)ncnc32)cc1	.	.	.	.	?	-4
C/C(=N/O)C1(C)N(O)C(C)(C)C(c2ccc(Cl)cc2)=[N+]1[O-] (stereo not given)	.	.	.	.	33%	-19
CC(C)C(=O)N1CCN(c2nc(-c3ccccc3)c3c(c2C#N)CCCC3)CC1	28µM*	2	30%	6	0%	1
SMILES	ClpP mod	KCNH2 WT inh	BCR signal inh	KCNH2 3.1 inh	ALOX12 inh	LDHA block
CN(C1CCCCC1)S(=O)(=O)c1cccc(C(=O)OCC(=O)NC2CCCc3ccccc32)c1 (stereo not given)	-2%	53	1%	-92*	-8%	-2
Cc1ccsc1C(=O)N1CCC2(CC1)NC(=O)N(c1ccccc1)N2	.	.	.	.	7.1µM*	.
COc1ccc(N(C)C(=O)C2CCCN2S(=O)(=O)c2cccc3nsnc23)c(OC)c1 (stereo not given)	3%	-208*	0%	-7	.	6
CCOc1ccc2oc(-c3ccccc3)c(C(=O)N(C)C)c2c1	25µM*	6	?	-25	9%	2
Cc1ccc(F)c(Nc2ncnc3c2oc2ccccc23)c1	.	.	.	.	4.5µM*	6
COc1ccc(NC(=O)c2ccc3c(c2)N(C)C2CCCCCN2C3=O)cc1Cl (stereo not given)	.	.	.	.	-15%	.
Cc1ccc(O)c(C(=O)c2cc(C#N)c(=O)n(-c3ccccc3C(F)(F)F)c2)c1	.	.	.	.	-13%	9
Cc1ccc(Cn2c(=O)c3cccnc3n(Cc3ccc(C)cc3)c2=O)cc1	-7%	.	.	.	-15%	-11
COc1cccc(CN(C)C(=O)CSc2nc(-c3cccs3)nc3ccccc23)c1	.	.	.	.	?	14
O=C(Cc1ccc(N2CCCC2=O)cc1)N[C@@H](Cc1ccccc1)c1nc2ccccc2[nH]1	.	.	.	.	-16%	27
O=C(CCN1C(=O)/C(=C\C=C\c2ccccc2)SC1=S)Nc1ccc(C(=O)O)cc1	0%	-2	?	-5	32µM*	4
Cc1ccc(Cl)cc1NC(=O)c1oc2ccc(S(=O)(=O)N(C)C3CCCCC3)cc2c1C	?	.	-1%	.	-10%	-7
O=C(CCc1ccccc1)N1CCC(O)(c2csc(CN3CCc4ccccc4C3)n2)CC1	.	.	.	.	-7%	.
COc1cc(NC(=O)C2CC(=O)N(Cc3ccco3)C2)c(OC)cc1Cl (stereo not given)	1%	-1	-6%	-2	0%	1
FC(F)(F)C(F)(F)C(F)(F)c1nc2nc(Cl)c(Cl)nc2[nH]1	4%	27	.	2	-12%	-6
Nc1nc2nccc(-c3ccc(Cl)cc3)n2n1	57%	-7	-7%	-7	0%	-3
CCC(CC)N1CC[C@H](CO)[C@H](NC(=O)c2ccccc2)C1	.	.	.	.	24%	.
C=CCSc1nnc(-c2sc(-c3ccccc3)nc2C)n1C	35µM*	-2	21%	0	5%	0
Cc1cc(O)cc(O)c1C(=O)Cc1cscn1	28µM*	2	2%	-6	0%	2
CC(C)c1nc2cc(NC(=O)c3ccc(=O)[nH]n3)ccc2o1	.	.	.	.	27%	5
COc1ccc(NCc2cc3cc4c(cc3n(CC(=O)Nc3cc(C)cc(C)c3)c2=O)OCO4)cc1	24%	.	.	.	-30%	5
O=C(NCc1ccccc1)N(Cc1cc2cc3c(cc2[nH]c1=O)OCO3)CC1CCCO1 (stereo not given)	28µM*	3	-1%	0	-5%	-3
